One assay concerns the target Albumin (Bos taurus) (UniProt P02769). The experiment in a line: bovine serum albumin binders on microarray, profiling panel, artefact control for SMM control protein annotation, biochemical, small-molecule microarray, Alexa647 label, 635/667 nm fluorescence (AID 1118).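 Also: score merges 667 nm emission intensity and signal-to-noise per printed compound spot.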 The following applies: BSA-A647 binding, fluorescence 635 nm, higher = more signal.
Assay [1] can be described thus: small-molecule microarray binders of probe aXIP, primary screen, biochemical, NeuroSMM set, 635/667 nm fluorescence (AID 1119).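 Also: probe is the protein aXip251-270 applied at 1 µg/mL to compound-printed slides; binding of probe to printed compounds measured as 667 nm fluorescence plus signal to noise.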 The following applies: higher = more signal, called active from +8 up or from −8 down.
Assay [2] in a line: small-molecule binders of probe aNOTCH3, primary screen, biochemical, small-molecule microarray, 635/667 nm fluorescence (AID 1120).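 Also: probe is a biotin-tagged antibody raised against NOTCH3 rather than NOTCH3 protein; score merges spot fluorescence near 667 nm with spot signal to noise.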 The following applies: higher = more signal.
A short description of assay [3]: small-molecule binders of probe aNOTCH2, primary screen, biochemical, small-molecule microarray, 635/667 nm fluorescence (AID 1121).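 Also: score merges feature fluorescence read at 667 nm with its signal to noise.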 The following applies: higher = more signal.
Assay [4] has as its target Carbonic anhydrase 2 (Homo sapiens) (UniProt P00918). The experiment in a line: CAII small-molecule binders, profiling panel, biochemical, small-molecule microarray, Alexa647-labelled CAII (AID 1122). The following applies: CAII-A647 binding fluorescence, higher = more signal.
Assay [5] is described as follows: COS7 lysate on small-molecule microarray, probe aHis, 635 nm (AID 1123).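 Also: z-score combines 667nm fluorescence intensity with signal-to-noise per printed compound spot.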 The following applies: COS7 cell lysate, fluorescence, higher = more signal.
The nature of assay [6]: compound binding in COS7 lysate, probe aLAP1, primary screen, cell lysate, small-molecule microarray (AID 1124).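 Also: lysate comes from COS7 cells expressing LAP1 and is applied at 0.3 µg/mL; score merges spot fluorescence near 667 nm with signal-to-noise over triplicate slides.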 The following applies: probe aLAP1, fluorescence, higher = more signal.
The subject of the next assay is Sam68 (KHDRBS1). The experiment in a line: Sam68 small-molecule binders, primary screen, biochemical, small-molecule microarray, 635 nm fluorescence (AID 1125).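 Also: score merges 667 nm channel intensity with signal to noise over triplicate slides.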 The following applies: small-molecule microarray binding, higher = more signal.
Assay [7] has as its system Chordin-like protein 2 (CHRDL2). The experiment in a line: CHRDL2 small-molecule binders, primary screen, biochemical, small-molecule microarray, 635 nm fluorescence (AID 1126).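 Also: printed compound slides probed with Chrdl2 protein at 4 µg/mL for 1 h at 4 C; score merges 667 nm emission intensity with signal to noise over three replicate slides.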 The following applies: small-molecule microarray binding, fluorescence 635 nm; higher = more signal.
For assay [8], the target named is Concanavalin-A (Canavalia ensiformis) (UniProt P02866). The experiment in a line: ConA small-molecule binders, primary screen, artefact control for SMM control protein annotation, biochemical, small-molecule microarray, Alexa647 label, 635 nm (AID 1127).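 Also: z combines 667 nm emission intensity with signal-to-noise across three replicate slides.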 The following applies: ConA-A647 binding fluorescence, higher = more signal.
Chain of Concanavalin-A (Canavalia ensiformis) (P02866 whole entry, looked up): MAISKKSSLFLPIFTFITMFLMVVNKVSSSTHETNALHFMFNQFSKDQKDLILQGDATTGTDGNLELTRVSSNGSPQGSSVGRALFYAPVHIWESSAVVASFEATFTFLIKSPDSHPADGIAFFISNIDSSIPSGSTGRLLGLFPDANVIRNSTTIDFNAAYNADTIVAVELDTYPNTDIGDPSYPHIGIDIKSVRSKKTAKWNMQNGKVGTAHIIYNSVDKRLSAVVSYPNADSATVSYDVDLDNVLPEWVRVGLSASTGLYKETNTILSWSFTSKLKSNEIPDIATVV
Assay [9] is described as follows: anti-His antibody binders, primary screen, artefact control for SMM control protein annotation, biochemical, small-molecule microarray, 635 nm fluorescence (AID 1128).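 Also: score merges feature fluorescence with signal-to-noise for each printed compound spot.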 The following applies: anti-His Alexa647 antibody binding, higher = more signal.
Assay [10] relates to Human papillomavirus type 1a E7 protein (residues 1-88). The experiment in a line: HPV1a E7 small-molecule binders, primary screen, biochemical, small-molecule microarray, residues 1-88, 635 nm (AID 1129). The following applies: small-molecule microarray binding, fluorescence 635 nm; higher = more signal.
The target of assay [11] is Focal adhesion kinase 1 (Homo sapiens) (UniProt Q05397). Briefly: small-molecule microarray binders of FAK, primary screen, biochemical, 635/667 nm fluorescence, BSA, DTT (AID 1130).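 Also: composite of spot emission at 667 nm and signal to noise over triplicate slides.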 The following applies: PTK2 binding, 635 nm fluorescence, higher = more signal.
Chain of Focal adhesion kinase 1 (Homo sapiens) (Q05397 whole entry, looked up): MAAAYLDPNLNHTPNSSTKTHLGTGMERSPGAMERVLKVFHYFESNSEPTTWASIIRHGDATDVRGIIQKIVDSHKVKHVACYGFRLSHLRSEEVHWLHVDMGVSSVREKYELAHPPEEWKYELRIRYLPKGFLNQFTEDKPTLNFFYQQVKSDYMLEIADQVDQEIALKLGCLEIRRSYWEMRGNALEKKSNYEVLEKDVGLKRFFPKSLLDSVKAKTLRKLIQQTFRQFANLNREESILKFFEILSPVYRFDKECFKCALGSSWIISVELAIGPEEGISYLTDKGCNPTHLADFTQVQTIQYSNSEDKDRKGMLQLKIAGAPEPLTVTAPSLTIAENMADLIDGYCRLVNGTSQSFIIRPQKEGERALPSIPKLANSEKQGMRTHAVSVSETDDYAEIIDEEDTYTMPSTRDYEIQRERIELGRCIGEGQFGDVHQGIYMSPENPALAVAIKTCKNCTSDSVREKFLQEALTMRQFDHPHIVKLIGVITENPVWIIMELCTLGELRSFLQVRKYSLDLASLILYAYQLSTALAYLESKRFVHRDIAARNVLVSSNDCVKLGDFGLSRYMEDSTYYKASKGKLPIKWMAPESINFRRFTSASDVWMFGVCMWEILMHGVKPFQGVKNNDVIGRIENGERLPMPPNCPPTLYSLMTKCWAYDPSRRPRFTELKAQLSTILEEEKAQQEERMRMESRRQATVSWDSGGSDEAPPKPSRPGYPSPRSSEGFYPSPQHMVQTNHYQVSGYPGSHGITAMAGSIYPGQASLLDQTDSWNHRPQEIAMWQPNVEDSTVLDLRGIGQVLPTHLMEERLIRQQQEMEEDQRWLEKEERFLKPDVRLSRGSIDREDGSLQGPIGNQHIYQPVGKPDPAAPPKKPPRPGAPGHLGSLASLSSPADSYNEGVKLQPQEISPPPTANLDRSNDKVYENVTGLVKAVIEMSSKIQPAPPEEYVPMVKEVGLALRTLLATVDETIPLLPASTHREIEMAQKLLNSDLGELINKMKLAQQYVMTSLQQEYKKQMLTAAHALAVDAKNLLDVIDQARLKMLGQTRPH
The subject of assay [12] is Fibrinogen (Alexa647-labelled). The experiment in a line: fibrinogen binders on compound microarrays, profiling panel, artefact control for SMM control-protein annotation, biochemical, small-molecule microarray, 635/667 nm fluorescence (AID 1131).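 Also: z-score merges 667 nm fluorescence with per-spot signal-to-noise over triplicate slides.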 The following applies: fibrinogen-A647 binding fluorescence, higher = more signal.
For assay [13], the target named is Follistatin (Homo sapiens) (UniProt P19883). The experiment in a line: follistatin binders on small-molecule microarrays, primary screen, biochemical, small-molecule microarray, 635/667 nm fluorescence (AID 1132). The following applies: FST binding, 635 nm fluorescence, higher = more signal.
Chain of Follistatin (Homo sapiens) (P19883 whole entry, looked up): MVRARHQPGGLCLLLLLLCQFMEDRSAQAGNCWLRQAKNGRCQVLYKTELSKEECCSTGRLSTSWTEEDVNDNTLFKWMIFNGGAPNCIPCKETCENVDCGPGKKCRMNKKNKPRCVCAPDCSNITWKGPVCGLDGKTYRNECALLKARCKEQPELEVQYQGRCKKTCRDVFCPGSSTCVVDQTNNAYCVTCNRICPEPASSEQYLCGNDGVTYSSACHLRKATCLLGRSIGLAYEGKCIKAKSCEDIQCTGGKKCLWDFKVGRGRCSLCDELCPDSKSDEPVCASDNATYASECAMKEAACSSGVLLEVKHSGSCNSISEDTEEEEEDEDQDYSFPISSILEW
The target of assay [14] is Fibroblast growth factor 2 (Homo sapiens) (UniProt P09038). The experiment in a line: FGF2 binders on small-molecule microarrays, primary screen, biochemical, small-molecule microarray, 635/667 nm fluorescence (AID 1133). The following applies: small-molecule microarray binding, FGF2, fluorescence 635/667; higher = more signal.
Chain of Fibroblast growth factor 2 (Homo sapiens) (P09038 whole entry, looked up): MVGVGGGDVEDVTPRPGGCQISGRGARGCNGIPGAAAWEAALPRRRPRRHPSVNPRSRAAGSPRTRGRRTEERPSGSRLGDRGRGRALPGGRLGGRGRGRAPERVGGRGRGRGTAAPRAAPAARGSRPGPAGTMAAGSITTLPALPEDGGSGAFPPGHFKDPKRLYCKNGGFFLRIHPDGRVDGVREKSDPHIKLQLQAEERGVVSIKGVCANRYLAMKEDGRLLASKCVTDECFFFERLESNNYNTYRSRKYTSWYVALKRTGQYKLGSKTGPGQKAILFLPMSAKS
The nature of assay [15]: mitochondrial membrane potential change in A549 cells, profiling panel, cell-based, JC-1 fluorescence, basal, 24 h, 100 nL (AID 1138).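 Also: A549 lung adenocarcinoma cells under basal conditions with no added stimulus; test concentration not given here.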 The following applies: higher = more signal.
The next assay relates to Lefty1. Briefly: Lefty1 binders on small-molecule microarrays, primary screen, biochemical, small-molecule microarray, 635/667 nm fluorescence (AID 1139). The following applies: small-molecule microarray binding, fluorescence 635/667; higher = more signal.
Assay [16] relates to wheat germ agglutinin (Triticum aestivum), Alexa647-labelled. The experiment in a line: wheat germ agglutinin binders on compound microarrays, profiling panel, artefact control for SMM control-protein annotation, biochemical, small-molecule microarray, 635/667 nm fluorescence (AID 1140).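 Also: score merges 667 nm feature emission with signal to noise over triplicate slides.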 The following applies: WGA-A647 binding, 635 nm fluorescence, higher = more signal.
For assay [17], the target named is Luciferin 4-monooxygenase (Photinus pyralis) (UniProt P08659). The experiment in a line: firefly luciferase enzyme inhibitors, primary screen, biochemical, luminescence, purified enzyme, 2006 set (AID 1141).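 Also: cell-free assay with purified firefly luciferase at 100 ng per well in PBS; test concentration not given here.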 The following applies: SteadyGlo luminescence, 30 min, higher = more signal, called active from +8 up or from −8 down.
Chain of Luciferin 4-monooxygenase (Photinus pyralis) (P08659 whole entry, looked up): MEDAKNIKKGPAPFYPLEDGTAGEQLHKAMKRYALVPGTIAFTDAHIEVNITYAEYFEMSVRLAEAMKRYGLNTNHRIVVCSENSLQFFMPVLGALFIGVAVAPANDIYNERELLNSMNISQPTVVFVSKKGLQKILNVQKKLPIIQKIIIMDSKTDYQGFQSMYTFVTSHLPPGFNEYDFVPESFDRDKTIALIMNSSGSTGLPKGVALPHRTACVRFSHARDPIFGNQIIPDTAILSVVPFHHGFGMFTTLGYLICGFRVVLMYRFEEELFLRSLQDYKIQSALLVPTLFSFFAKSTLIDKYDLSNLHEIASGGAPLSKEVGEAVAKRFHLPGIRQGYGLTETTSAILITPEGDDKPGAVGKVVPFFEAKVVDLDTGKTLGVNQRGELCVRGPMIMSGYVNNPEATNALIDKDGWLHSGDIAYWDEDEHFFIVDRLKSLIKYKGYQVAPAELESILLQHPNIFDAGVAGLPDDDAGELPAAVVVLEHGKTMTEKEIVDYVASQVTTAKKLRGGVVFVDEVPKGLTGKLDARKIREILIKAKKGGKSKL

Active and inactive are the calls of the source.

Chain of Albumin (Bos taurus) (P02769 whole entry, looked up): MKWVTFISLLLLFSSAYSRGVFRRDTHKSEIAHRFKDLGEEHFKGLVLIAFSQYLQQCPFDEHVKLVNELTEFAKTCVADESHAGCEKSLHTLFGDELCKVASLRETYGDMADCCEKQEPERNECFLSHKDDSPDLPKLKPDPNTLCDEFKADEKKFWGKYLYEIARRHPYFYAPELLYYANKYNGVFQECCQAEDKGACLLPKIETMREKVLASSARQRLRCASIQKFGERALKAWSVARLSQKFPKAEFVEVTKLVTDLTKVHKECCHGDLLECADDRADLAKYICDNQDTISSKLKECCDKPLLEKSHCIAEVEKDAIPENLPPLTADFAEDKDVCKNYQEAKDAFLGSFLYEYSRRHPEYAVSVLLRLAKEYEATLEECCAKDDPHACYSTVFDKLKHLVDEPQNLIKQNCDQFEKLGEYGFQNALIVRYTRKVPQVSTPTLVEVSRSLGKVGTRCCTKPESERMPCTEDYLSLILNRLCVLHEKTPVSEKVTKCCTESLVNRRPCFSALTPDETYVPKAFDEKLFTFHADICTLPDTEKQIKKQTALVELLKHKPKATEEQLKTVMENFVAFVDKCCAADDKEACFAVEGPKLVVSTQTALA

For `COC(=O)c1c(CC[C@@H](CO)NC(=O)N[C@H](Cn2cc(-c3cncn3C)nn2)C(C)C)oc(C(C)=O)c1C(=O)OC`, the composite z-score with Albumin (Bos taurus) is 0.697; in assay [2], -0.0647; in [3], -0.11; in [4] it was 0.514; in assay [5] it was 0.651; in assay [6], 0.203. In addition, the composite z-score in the assay on Sam68 (KHDRBS1) is 1.27; in assay [7], 0.0779; in assay [8] it was 1.07; in [9], 1.15; in assay [10] it was 0.722; in assay [11], -0.205. Besides, the composite z-score in assay [12] is -0.0397; in [13], 0.415; in [14], 1.11; in the assay on Lefty1, 0.999; in assay [16] it was -0.0889. Also, the composite Z-score in assay [1] is 0.24 (inactive). For the same molecule, the z-score in assay [15] was -0.315; in [17], -0.263 (inactive).

As for `CCCC=C(CCC)[C@@H](NC(=O)c1ccc(C(F)(F)F)cc1)c1ccccc1`, the composite z-score is -0.0332 with Albumin (Bos taurus); 0.191 in assay [2]; -0.0007 in [3]; 0.104 in [4]; 1.29 in [5]; -0.805 in assay [6]. In addition, the composite z-score in the assay on Sam68 (KHDRBS1) is 0.989; in assay [7], -0.815; in assay [8] it was 0.483; in assay [9] it was 0.81; in assay [10], 0.788; in assay [11], 0.0363. The composite z-score in [12] is 0.0538; in assay [13], 0.0643; in [14] it was -0.764; with Lefty1, 0.0969; in [16] it was 0.352. Moreover, in [1], the composite Z-score was 0.0895 (inactive). The results for the z-score in assay [15] and in assay [17] were -2.54 and 1.2 (inactive), respectively.

As to `[N-]=[N+]=Nc1ccccc1C[C@@]1(C(=O)N2CCOCC2)N=C(c2ccc(OCCCO)cc2)O[C@@H]1c1ccccc1N=[N+]=[N-]`, the composite z-score with Albumin (Bos taurus) was 0.873; in assay [2], 0.121; in assay [3], -0.0286; in [4], 0.467; in [5] it was 1.24; in assay [6] it was 0.0649. The composite z-score is 1.33 in the assay with Sam68 (KHDRBS1); -0.338 in [7]; 1.1 in assay [8]; 2.48 in assay [9]; 1.19 in assay [10]; 1.41 in assay [11]. The composite z-score in assay [12] amounted to 0.886; in assay [13] it was 1.42; in [14] it was 0.667; with Lefty1 it was 0.0674; in assay [16], 1.22. The composite Z-score in assay [1] is 0.997 (inactive). Further, the z-score in [15] was 2.03; in assay [17] it was -3.69 (inactive).

Take `Cc1ccc(S(=O)(=O)N[C@H]2COC(=O)CC=C[C@H](C)COC(=O)N[C@@H](C)C(=O)CC=C[C@@H]2C)cc1`: the composite z-score with Albumin (Bos taurus) is -0.0363; in assay [2], -0.178; in assay [3], -0.145; in assay [4], -0.461; in assay [5], -0.43; in assay [6], -0.314. Besides, the composite z-score is 0.269 with Sam68 (KHDRBS1); 1.52 in assay [7]; 0.152 in [8]; -0.45 in assay [9]; -0.368 in assay [10]; -0.502 in [11]. Also, the composite z-score in assay [12] is -0.446; in assay [13], 0.953; in assay [14] it was 1.43; with Lefty1 it was 1.65; in [16] it was -0.557. The composite Z-score in [1] is -1.01 (inactive). Also, the z-score in assay [15] is 0.204; in assay [17] it was -0.537 (inactive).

Take `C=CCc1cccc([C@@H]2[C@@H](C)CC[C@H]3C(=O)N4[C@H](c5cccc(CC=C)c5)[C@@H](C)CC[C@H]4C(=O)N23)c1`: the composite z-score with Albumin (Bos taurus) was 0.593; in assay [2], 0.0827; in assay [3] it was -0.0304; in [4], 0.244; in assay [5] it was 0.564; in assay [6] it was 0.035. Also, the composite z-score in the assay on Sam68 (KHDRBS1) is 0.55; in assay [7] it was 0.977; in [8] it was 1.03; in assay [9] it was 0.22; in [10], 1.09; in assay [11] it was 0.19. The composite z-score in assay [12] is 0.991; in assay [13], 1.28; in assay [14], 0.704; with Lefty1 it was 0.644; in assay [16], 0.846. The composite Z-score in assay [1] was 0.576 (inactive). Also, the z-score in [15] was 3.36; in assay [17], -0.744 (inactive).
